Results on 20 compounds are retold here after PubChem BioAssay (NCATS).

Each structure is given as a SMILES string. Several values for one entry are separate records, joined by “and”; a condition that tells them apart may be missing. Equal entries are not always repeated. Records with an inconclusive call do not appear. Activity calls are given as the source filed them. Calls come from the whole dose curve; as a rule, active = well fitted inhibition curve with a large enough effect; inconclusive = small, poorly fitted or top-dose-only effect; inactive = no such curve, though single readings can be large or run the other way.
Potency is the fitted concentration of half-maximal effect.

This assay in a line: Primary qHTS for inhibitors of nuclear receptor binding SET domain protein 2 (NSD2) in an RCH-ACV wild type WT cells (2C) (AID 1645877). Note: nearly all actives have a fitted effect of over 70% in size. The conditions noted are these: RCH-ACV (leukaemia line) NSD2 WT (2C) viability, CellTiter-Glo, 72 h; series mostly up to 44.9 µM.
In the case of `Cc1[nH]nc2ccc(-c3cncc(OC[C@@H](N)Cc4ccccc4)c3)cc12`, the Potency is 326 nM (active) and 186 nM (active).

For the compound `Cc1ccc(NC(=O)C2(c3ccc4c(c3)OC(F)(F)O4)CC2)nc1-c1cccc(C(=O)O)c1`, the Potency result was “inactive”.

Take `CCn1nnc2c(N3CCOCC3)nc(-c3ccc(NC(=O)Nc4ccc(C(=O)N5CCN(C)CC5)cc4)cc3)nc21`: the Potency was 46.1 nM (active) and 59 nM (active).

With `C=CC(=O)Nc1cccc(Oc2nc(Nc3ccc(N4CCN(C)CC4)cc3OC)ncc2Cl)c1`, the Potency is 5.15 µM (active) and 8.33 µM (active).

`Cc1cnc(-c2cnc(NCCNc3ccc(C#N)cn3)nc2-c2ccc(Cl)cc2Cl)[nH]1`: the Potency was 3.25 µM (active) and 3.72 µM (active).

Consider `COc1ccc(-c2cc3c(C)nc(N)nc3n(C3CCC(OCCO)CC3)c2=O)cn1` (stereo not given), for which the Potency is 20.5 nM (active) and 41.7 nM (active).

Regarding `CCN1CCN(CC(=O)Nc2ccc(-c3cccc4c(=O)cc(N5CCOCC5)oc34)c3sc4ccccc4c23)CC1`, the Potency is 94.4 nM (active) and 257 nM (active).

In the case of `COc1cc(C)c(Sc2cnc(NC(=O)c3ccc(CNC(C)C(C)C)cc3)s2)cc1C(=O)N1CCN(C(C)=O)CC1` (stereo not given), the Potency is 8.33 µM (active) and 5.78 µM (active).

Turning to `Cn1cc(-c2ccncc2)c(-c2ccc(OCc3ccc4ccccc4n3)cc2)n1`, the Potency was 14.5 µM (active).

Take `O=C(O)C1(Cc2cccc(Nc3nccs3)n2)CCC(Oc2cccc(Cl)c2F)CC1` (stereo not given): the Potency was 2.58 µM (active) and 3.72 µM (active).

Consider `C=CC(=O)Nc1cccc(Oc2nc(Nc3ccc(N4CCN(C)CC4)cc3)ncc2Cl)c1`, for which the Potency was 649 nM (active) and 1.32 µM (active).

For `CNC(=O)c1ccc(N2C(=S)N(c3cnc(C#N)c(C(F)(F)F)c3)C(=O)C23CCC3)cc1F`, the Potency entry was “inactive”.

With `CC(C)(C)OC(=O)Nc1ccc(-c2cc(C(=O)NCCCCCCC(=O)NO)no2)cc1`, the Potency was 1.32 µM (active).

For the compound `CCCCOc1c(C(=O)c2c(F)cc(C)cc2F)cnc2n[nH]cc12`, the Potency is 578 nM (active) and 235 nM (active).

`Nc1ccn([C@@H]2CS[C@H](CO)O2)c(=O)n1`: the Potency result is “inactive”.

Regarding `CN(C1CCc2c(c3ccccc3n2CC(=O)O)C1)S(=O)(=O)c1ccc(F)cc1` (stereo not given), the Potency result is “inactive”.

Consider `COc1cc(C(=O)N2CCC(N3CCN(C)CC3)CC2)ccc1Nc1ncc2c(n1)N(C)c1ccccc1C(=O)N2C`, for which the Potency is 1.45 µM (active) and 1.86 µM (active).

For the compound `Nc1ccc(C(=O)c2cc3c(ccc4ccccc43)[nH]2)cc1`, the Potency was 1.71 µM (active).

Turning to `COc1cc2c(cc1-c1c(C)noc1C)ncc1[nH]c(=O)n([C@H](C)c3ccccn3)c12`, the Potency was 0.468 µM (active).

For the compound `O=C(O)c1ccc2c(c1)nc(Nc1cccc(Cl)c1)c1ccncc12`, the Potency was 3.65 µM (active).
